Experimental data taken from PubChem BioAssay (EPA / NIEHS).
Calls of active or inactive are those of the source. The calls were made as follows: active = hit-call score of the fitted dose curve at least 0.9, where 1 is the maximum; inactive = score below 0.9.

Each compound was assayed on Interleukin-1 alpha (IL1a), IL1A (gene 3552) (assay: BSK_LPS_IL1a: BioMAP Diversity Plus: LPS Assay for Interleukin-1 alpha (IL1a) Biomarker Activity (AID 2283080)). Conditions: primary human HUVEC with PBMC; actives raise or lower the signal.
Experimental: BSK_LPS is a cell-based, multiplexed-readout assay that uses umbilical vein endothelium and peripheral blood mononuclear cells, a human vascular primary cell co-culture, with measurements taken at 24 hours after chemical dosing in a 96-well plate.BSK_LPS_IL1a is an assay component measured in the BSK_LPS assay. It measures IL-a antibody related to regulation of gene expression using ELISA technology.Data from the assay component BSK_LPS_IL1a was analyzed into 1 assay endpoint. This assay endpoint, BSK_LPS_IL1a, was analyzed with bidirectional fitting relative to DMSO as the negative control and baseline of activity. Using a type of binding reporter, gain or loss-of-signal activity can be used to understand changes in the signaling as they relate to the gene IL1A. Furthermore, this assay endpoint can be referred to as a primary readout, because this assay has produced multiple assay endpoints where this one serves a signaling function. To generalize the intended target to other relatable targets, this assay endpoint is annotated to the cytokine intended target family, where the subfamily is interleukins.
The levels of cell surface (or secreted, indicated by the prefix "s") biomarker endpoints were measured by ELISA. Overt cytotoxicity to cells in confluent adherent cultures (all systems other than the BT system) was assessed by measuring total protein levels using sulforhodamine B (SRB) staining in parallel cultures at the time of biomarker measurements, indicated as SRB endpoints. For proliferation assays for adherent cell types, individual cell types are cultured at sub-confluence and relative cell numbers quantified by SRB staining at time points optimized for each system (48 h: 3C and CASM3C systems; 72 h: BT and HDF3CGF systems; 96 h: SAg system). SRB was performed by staining cells with 0.1% SRB after fixation with 10% TCA and reading wells at 560 nm.Viability and proliferation of PBMC (T cells) was quantified by Alamar Blue reduction for the SAg and BT systems. For PBMC viability (referred to as PBMC Cytotoxicity within the assay endpoint names), cells were plated (75,000/well in a 96-well plate) and then chemical samples added for 1 h before addition of activators, SEB and TSST-1 (20 ng/mL final concentration each). Cells were incubated for 90 h. Then, Alamar Blue (20 uL/well) (Invitrogen, Cat DAL1100) was added for 6 h, and the plates were read with a fluorescence microplate reader at 546/580 nm (excitation/emission). For PBMC proliferation, cells were plated and activated as above but incubated for only 16 h prior to addition of Alamar Blue. Plates were read after 6 h.

Row | Compound | outcome | AC50
1 | c1ccc2c(c1)oc1ccccc12 | inactive | 
2 | CN(C)c1ccccc1 | inactive | 
3 | CC(C)(C)OOC(=O)c1ccccc1 | inactive | 
4 | Clc1ccc(C(c2ccc(Cl)cc2)C(Cl)(Cl)Cl)cc1 |  | 14.6 µM (active)
5 | Nc1ccc(Cc2ccc(N)cc2)cc1 | inactive | 
6 | O=[N+]([O-])c1ccc(Oc2ccc(Cl)cc2Cl)cc1 |  | 27.2 µM (active)
7 | CCCCCCCCCCCCCN1CC(C)OC(C)C1 (stereo not given) | inactive | 
8 | O=C(O)C1C2CCC(O2)C1C(=O)O (stereo not given) |  | 18.6 µM (active)
9 | CCC(C)c1ccc(O)cc1 (stereo not given) | inactive | 
10 | CCOc1cccc(C2(N3CCN(c4ccccc4)CC3)CCC(C)CC2)c1 (stereo not given) | inactive | 
11 | CCN(CC)N=O | inactive | 
12 | O=C(Nc1ccccc1)c1ccccc1I | inactive | 
13 | CO[C@@H]1[C@H](OC(=O)NC(=O)CCl)CC[C@]2(CO2)[C@H]1[C@@]1(C)O[C@@H]1CC=C(C)C |  | 6.19 µM (active)
14 | c1ccc2c(c1)-c1cccc3cccc-2c13 | inactive | 
15 | C=CCc1ccc2c(c1)OCO2 | inactive | 
16 | CC(C)(OOC(C)(C)c1ccccc1)c1ccccc1 |  | 29.2 µM (active)
17 | CC(C)(C)OOC(C)(C)CCC(C)(C)OOC(C)(C)C | inactive | 
18 | Cc1ccc(N=C=O)cc1N=C=O | inactive | 
19 | CC(C)(O)c1cnn2c(-c3ccc(F)c(-c4c(F)cccc4C#N)c3)cnc2n1 | inactive | 
20 | CN(C)C(=O)Nc1ccc(Cl)cc1 | inactive | 

Row | Compound | outcome | AC50
21 | C1=Cc2cccc3cccc1c23 | inactive | 
22 | ClCCOCCCl | inactive | 
23 | OCCOCCO | inactive | 
24 | CC(C)N(Cc1ccccc1)C(=O)C(C)(C)C | inactive | 
25 | Oc1ccccc1Cl | inactive | 
26 | Cc1ccc(N)c(N)c1 | inactive | 
27 | CCNS(=O)(=O)C(F)(F)C(F)(F)C(F)(F)C(F)(F)C(F)(F)C(F)(F)C(F)(F)C(F)(F)F | inactive | 
28 | C[N+](C)(C)CC1CO1 (stereo not given) | inactive | 
29 | [As]#[In] | inactive | 
30 | N#CC(Br)Br | inactive | 
31 | CC(C)(C)C(O)(CCc1ccc(Cl)cc1)Cn1cncn1 (stereo not given) | inactive | 
32 | [Cl-].[Cl-].[Hg+2] | inactive | 
33 | COC(=O)c1ccccc1N | inactive | 
34 | O=Cc1ccco1 | inactive | 
35 | O=[N+]([O-])C(Br)(CO)CO |  | 34 µM (active)
36 | CN(C)[C@@H]1C(=O)C(C(N)=O)=C(O)[C@@]2(O)C(=O)C3=C(O)c4c(O)cccc4[C@@](C)(O)[C@H]3C[C@@H]12 | inactive | 
37 | Oc1ccc2ccc3cccc4ccc1c2c34 |  | 29.2 µM (active)
38 | CCC[CH2][Sn]([Cl])([CH2]CCC)[CH2]CCC |  | 0.344 µM (active)
39 | c1ccc(N=Nc2ccccc2)cc1 | inactive | 
40 | COP(=S)(OC)SCN1C(=O)c2ccccc2C1=O | inactive | 
